Source: the supplement of paper PMC10105736
A number with no mark means an inactive call.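 How the source made its calls: active = MAPPIT score above the 99th percentile of random reference set scores in the same batch; inactive = at or below it.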

Legend:
Experiment in all cases: MAPPIT interaction score (arbitrary units); higher = stronger binary interaction signal, active = hit call of the paper
CG17224 = settings: MAPPIT configuration: N-N; pair source set: Finley_Y2H
CG17162 = settings: MAPPIT configuration: N-C
CG16904 = settings: MAPPIT configuration: N-N; pair source set: Curagen_low_conf
CG2865 = settings: MAPPIT configuration: N-N; pair source set: Curagen_low_conf
Cul3 = settings: pair source set: Lit-BM-16
puc = settings: pair source set: Lit-BM-16
spir = settings: MAPPIT configuration: N-N; pair source set: Curagen_low_conf
CG17770 = settings: pair source set: RRS
CG17598 = settings: MAPPIT configuration: N-N; pair source set: Lit-BM-16
CG15576 = settings: MAPPIT configuration: N-N; pair source set: Curagen_low_conf
CG17217 = settings: MAPPIT configuration: N-N; pair source set: Finley_Y2H
PIG-T = settings: MAPPIT configuration: N-N; pair source set: DPIM
Prosalpha6T = settings: pair source set: Lit-BM-16
Prosbeta3 = settings: MAPPIT configuration: N-C; pair source set: Lit-BM-16
Rpt2 = settings: pair source set: Lit-BM-16
Rpt4 = settings: pair source set: Lit-BM-16
CG1789 = settings: MAPPIT configuration: N-N; pair source set: Finley_Y2H
Mnt = settings: pair source set: Lit-BM-16
CG15728 = settings: MAPPIT configuration: N-C; pair source set: screen_3
CG17776 = settings: MAPPIT configuration: N-N; pair source set: Lit-BS-16
CG15529 = settings: MAPPIT configuration: N-C; pair source set: screen_4
CG17991 = settings: MAPPIT configuration: N-C; pair source set: screen_3
sina = settings: MAPPIT configuration: N-N; pair source set: screen_2
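Further: HEK293T cells with Epo stimulation, STAT-responsive firefly luciferase reporter, fold induction versus unstimulated cells divided by the larger fold induction of two negative controls lacking either bait or prey.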

B1: Ddc (protein)
chain: MSHIPISNTIPTKQTDGNGKANISPDKLDPKVSIDMEAPEFKDFAKTMVDFIAEYLENIRERRVLPEVKPGYLKPLIPDAAPEKPEKWQDVMQDIERVIMPGVTHWHSPKFHAYFPTANSYPAIVADMLSGAIACIGFTWIASPACTELEVVMMDWLGKMLELPAEFLACSGGKGGGVIQGTASESTLVALLGAKAKKLKEVKELHPEWDEHTILGKLVGYCSDQAHSSVERAGLLGGVKLRSVQSENHRMRGAALEKAIEQDVAEGLIPFYAVVTLGTTNSCAFDYLDECGPVGNKHNLWIHVDAAYAGSAFICPEYRHLMKGIESADSFNFNPHKWMLVNFDCSAMWLKDPSWVVNAFNVDPLYLKHDMQGSAPDYRHWQIPLGRRFRALKLWFVLRLYGVENLQAHIRRHCNFAKQFGDLCVADSRFELAAEINMGLVCFRLKGSNERNEALLKRINGRGHIHLVPAKIKDVYFLRMAICSRFTQSEDMEYSWKEVSAAADEMEQEQ
- MAPPIT interaction score (CG17224): 0.0861

B2: B-H1 (protein)
chain: MKDSMSILTQTPSEPNAAHPQLHHHLSTLQQQHHQHHLHYGLQPPAVAHSIHSTTTMSSGGSTTTASGIGKPNRSRFMINDILAGSAAAAFYKQQQHHQQLHHHNNNNNSGSSGGSSPAHSNNNNNINGDNCEASNVAGVGVLPSALHHPQPHPPTHPHTHPHALMHPHGKLGHFPPTAGGNGLNVAQYAAAMQQHYAAAAAAAAARNNAAAAAAAAAAAAAAGVAAPPVDGGVDGGVGLAPPAGGDLDDSSDYHEENEDCDSGNMDDHSVCSNGGKDDDGNSVKSGSTSDMSGLSKKQRKARTAFTDHQLQTLEKSFERQKYLSVQERQELAHKLDLSDCQVKTWYQNRRTKWKRQTAVGLELLAEAGNFAAFQRLYGGSPYLGAWPYAAAAGAAHGATPHTNIDIYYRQAAAAAAMQKPLPYNLYAGVPSVGVGVGVGVGPAPFSHLSASSSLSSLSSYYQSAAAAASAANPGGPHPVAPPPSVGGGSPPSGLVKPIPAHSASASPPPRPPSTPSPTLNPGSPPGRSVDSCSQSDDEDQIQV
- MAPPIT interaction score (CG17162; pair source set: screen_4): 4.06 (active)

B3: rdx (protein)
chain: MFEPYVKIKKKRSVNEIYENENLEQQQHHLQQQQQQPATSDNCCCENGEPQNAPEVATATVAATSVAATSAAATVATGAAASSSSSGNCSRLQQLISTPPVLLRRSSLQQQQHQQQQHHPHTPAATATPPQQQQQQQAAPSVLQQHLGHLNYESGATAAAAATAAAAAATVATSRSGSATLAQHLATPSNILQAAFGSSNLQHILTRSAPSPSSSAISSNNCSSACAGNTHYNGGNSNSGSSSSNSNHHSNSIIASRLFGAASSSSSSSSSSASASSSSVAASSSSSSHHLHSHHSALTNSITNRINQSIRRHLNQQQHHHPLSASSSSASASPSASTSSSSSYQQSSVQQQHYNCAHPAQQQQHHHHHHSSSSSSSSSSSSSHHHHNSSSSSNSNNQQQPQQSPLCLVLLVKCPNSKEFCNAAANFCDKRLPVNECQASQTARVTSNLHASSSTMAVSRVPSPPLPEVNTPVAENWCYTQVKVVKFSYMWTINNFSFCREEMGEVLKSSTFSAGANDKLKWCLRVNPKGLDEESKDYLSLYLLLVSCNKSEVRAKFKFSILNAKREETKAMESQRAYRFVQGKDWGFKKFIRRDFLLDEANGLLPEDKLTIFCEVSVVADSVNISGQSNIVQFKVPECKLSEDLGNLFDNEKFSDVTLSVGGREFQAHKAILAARSDVFAAMFEHEMEERKLNRVAITDVDHEVLKEMLRFIYTGKAPNLEKMADDLLAAADKYALEKLKVMCEEALCVNLSVETAAETLILADLHSADQLKAQTIDFINTHATDVMETSGWQNMITTHSHLIAEAFRALATQQIPPIGPPRKRVKMS
- MAPPIT interaction score (CG16904): -0.125
- MAPPIT interaction score (CG2865): -0.131
- MAPPIT interaction score (Cul3; MAPPIT configuration: N-C): 1.12
- MAPPIT interaction score (Cul3; MAPPIT configuration: N-N): 0.911
- MAPPIT interaction score (puc; MAPPIT configuration: N-C): 0.404
- MAPPIT interaction score (puc; MAPPIT configuration: N-N): 0.467
- MAPPIT interaction score (spir): 0.125

B4: Rtf1 (protein)
chain: MGKRRTQSLIDSNSSDSDSESETNLESDLMSLAKKRKKPQTAAKSSSRSDSDSDWANNKAGAPSSKKKKRQKPSRDSSSSESNWDDDSQDERQPARQSPAQTQQEHKPPEQASQPAQLSEQEEGEVSDSDSDKSKSNSSSSGSDSSSSSSSSDSEFDDGFDDDLMGDDEDRRRLNGLSEKERETEIYKRIEQREIMRTRWEIERKLKLARRGEKNQEKSKNKGERAKKKKEKREKKARKAREAQAPLPTQASTSTLLDVEPKPSNEVRSASPLSTPALNRDAASTSAAVASIMPDDAASSAGVSDYFDHKERSKERKKNVEANKTDDKRSNAMALLKAKREGKAKREEEEAKRMAEKDRDDDKEELDSVSGCKSAVKLKASEIYSDDSGSSDWDEEEKPAGKRSRSNSSKASSESEDEEKAPQRPVFITTREDLNKLRLSRYKMERFVNLPIFESTVLNCFVRISIGNNGQKPVYRVAEIVGVVETGKIYSLGTTRTNRGLRLKHGTQERVFRLEFISNQEFTENEFNKWNEVCQQSHVQMPTIDLIAIKQNDIKKALNYEFKDEDVDKIVEEKNRFRNRPTNYAMKKTCLMKERDAAMLRGDYDIAQDLGQQIDELENRASELDKRRSHTLNLISYINDRNRKKNVEDAEKAILEEARANKGLKISDPFTRRITQPRMGFKGAKKDEDDMQLAPLPPPPPGKKRPNEAGTSSASVRSTDSKDYSLYSLHDFDIDLDVPLPVNTNSVPKPASKPAETVSKRSLNLEDYKKKRGLI
- MAPPIT interaction score (CG17770; MAPPIT configuration: N-C): 0.216
- MAPPIT interaction score (CG17770; MAPPIT configuration: N-N): -0.281

B5: Rab2 (protein)
chain: MSYAYLFKYIIIGDTGVGKSCLLLQFTDKRFQPVHDLTIGVEFGARMITIDGKQIKLQIWDTAGQEAFRSITRSYYRGAAGALLVYDITRRETFNHLTTWLEDARQHSNSNMVIMLIGNKSDLDSRREVKKEEGEAFAREHGLVFMETSARTAANVEEAFINTAKEIYEKIQEGVFDINNEANGIKIGQQHSPTNPSLPGAGGAAGAANSGCC
- MAPPIT interaction score (CG17598): 1.18

B6: Nedd8 (protein)
chain: MLIKVKTLTGKEIEIDIEPTDKVDRIKERVEEKEGIPPQQQRLIFSGKQMNDDKTAADYKVQGGSVLHLVLALRGGDSILTPCV
- MAPPIT interaction score (CG15576): 1.7

B7: Prosalpha2 (protein)
chain: MATERYSFSLTTFSPSGKLVQLEYALAAVSGGAPSVGIIASNGVVIATENKHKSPLYEQHSVHRVEMIYNHIGMVYSGMGPDYRLLVKQARKIAQTYYLTYKEPIPVSQLVQRVATLMQEYTQSGGVRPFGVSLLICGWDNDRPYLYQSDPSGAYFAWKATAMGKNAVNGKTFLEKRYSEDLELDDAVHTAILTLKEGFEGKMTADNIEIGICDQNGFQRLDPASIKDYLASIP
- MAPPIT interaction score (CG17217): 1.84
- MAPPIT interaction score (PIG-T): 0.383
- MAPPIT interaction score (Prosalpha6T; MAPPIT configuration: N-C): 2.29
- MAPPIT interaction score (Prosalpha6T; MAPPIT configuration: N-N): -0.206
- MAPPIT interaction score (Prosbeta3): 1.69
- MAPPIT interaction score (Rpt2; MAPPIT configuration: N-C): -1.15
- MAPPIT interaction score (Rpt2; MAPPIT configuration: N-N): 0.523
- MAPPIT interaction score (Rpt4; MAPPIT configuration: N-C): 0.723
- MAPPIT interaction score (Rpt4; MAPPIT configuration: N-N): -0.155

B8: Max (protein)
chain: MSMSDDDRDIDIESDEDGDSDTGLGSSRHTNTANFTQAEKRAHHNALERRRRDHIKESFTNLREAVPTLKGEKASRAQILKKTTECIQTMRRKISENQKDIEEIKRQNNIIAKQIQALESSNGDQFSEFLSDEEVGSEEADDEDLDQDFSRRNKKMKTFHA
- MAPPIT interaction score (CG1789): 0.0947
- MAPPIT interaction score (Mnt; MAPPIT configuration: N-C): 4.14 (active)
- MAPPIT interaction score (Mnt; MAPPIT configuration: N-N): 5.94 (active)

B9: TrxT (protein)
chain: MVYPVRNKDDLDQQLILAEDKLVVIDFYADWCGPCKIIAPKLDELAHEYSDRVVVLKVNVDENEDITVEYNVNSMPTFVFIKGGNVLELFVGCNSDKLAKLMEKHAGVYTDEAADVKAVHIDGECIVDLTAESSESDNDNNNVNEVSAHDENAVLEH
- MAPPIT interaction score (CG17162; pair source set: screen_4): 1.51

B10: REPTOR-BP (protein)
chain: MADMEIQSNKMSITEETQVQTRKECGKRGRKPGRKTSTEKLDMKAKLERSRQSARECRARKKLRYQYLEELVADREKAVVALRTELERLIQWNNQLSESNTPTNNDQLLQELGILKQE
- MAPPIT interaction score (CG15728): 1.49
- MAPPIT interaction score (CG17776): -0.21

B11: Yp3 (protein)
chain: MMSLRICLLATCLLVAAHASKDASNDRLKPTKWLTATELENVPSLNDITWERLENQPLEQGAKVIEKIYHVGQIKHDLTPSFVPSPSNVPVWIIKSNGQKVECKLNNYVETAKAQPGFGEDEVTIVLTGLPKTSPAQQKAMRRLIQAYVQKYNLQQLQKNAQEQQQQLKSSDYDYTSSEEAADQWKSAKAASGDLIIIDLGSTLTNFKRYAMLDVLNTGAMIGQTLIDLTNKGVPQEIIHLIGQGISAHVAGAAGNKYTAQTGHKLRRITGLDPAKVLSKRPQILGGLSRGDADFVDAIHTSTFAMGTPIRCGDVDFYPNGPSTGVPGSENVIEAVARATRYFAESVRPGSERNFPAVPANSLKQYKEQDGFGKRAYMGLQIDYDLRGDYILEVNAKSPFGQRSPAHKQAAYHGMHHAQN
- MAPPIT interaction score (CG15576): 0.532

B12: CG3817 (protein)
chain: MALLTEKRVKKTHAPASDSSPEESDSEGSQNSASEAEGNAGWADSIQKVLKTTKPKTQKKTVLARAKKSQAAVRFQKDAANKKPGFDFEIEKADVKEEDEGDNHEDEKPQASALDATLTKQQRKNVPLQLRVKPSFRDMERERTLRKVATRGVVQFFNAVRIQQKDLQQQLEEAGPLDSRQDAVLNNINKRKFLDVLMSGKRAKSTPVDNAVKKEEQETDDDDEDKGSSGKKKSEWSVLREDFMTNKKIKHWDEEDDDEEGHNDEADDSDYDDGEE
- MAPPIT interaction score (CG15529): 1.02

B13: p38c (protein)
chain: MPEFVRVAINESLWEFPDIYEFVRFLGGGSFGQVAKVRLRGTENYFAMKRLMRPFEREEDAKGTYREIRLLKHMNHRNVISLLNVFHPPAHNMMEFQQVYLVTHLMDADLHRYSRSKRMSDQEIRIILYQILRGLKYIHSAGVVHRDLKPCNIAVNGNSEVRILDFGLSRMCADKMTDHVGTMWYLAPEIIFLRGQYTKAIDVWSVGCILAELITDRVLFRGENYVSQIRCLINIMGTPTREFITGISMERSRNYLEGYPLRQRCDFHHLFMGYDVQAIDLMEKMLEMVPEKRITAAEAMLHPYLRDLIEPHHHAEDTAPVYDQNFENMVLPVKCWKELVSHEIRNFRPDQLDLHF
- MAPPIT interaction score (CG17162; pair source set: screen_3): 0.769

B14: ben (protein)
chain: MSSLPRRIIKETQRLMQEPVPGINAIPDENNARYFHVIVTGPNDSPFEGGVFKLELFLPEDYPMSAPKVRFITKIYHPNIDRLGRICLDVLKDKWSPALQIRTILLSIQALLSAPNPDDPLANDVAELWKVNEAEAIRNAREWTQKYAVED
- MAPPIT interaction score (CG17991): 0.127
- MAPPIT interaction score (sina): 0.428
